# In the supplement of paper PMC12067093, “Discovery and optimisation of a covalent ligand for TRIM25 and its application to targeted protein ubiquitination” (Chemical Science, 2025):
# Of roughly 21,000 targets only a part is listed; those with the largest changes were picked by preference.
# Experiments:
# Experiment in all cases: probe-labelled cysteine peptide fold change vs DMSO (competition) (log2 fold change); higher = less target engagement (more negative = stronger competition)
# Conditions in all cases: THP-1, incubation time: 4 h
# [1] = biological target: A6NIZ1_A6NIZ1_118_VKDTDDVPMILVGNKCDLEDERVVGK<|>RAP1B_P61224_118_VKDTDDVPMILVGNKCDLEDERVVGK (UniProt P61224+A6NIZ1)
# [2] = biological target: A6NNZ2_A6NNZ2_303_NMMAACDPR<|>TUBB4A_P04350_303_NMMAACDPR<|>TUBB_P07437_303_NMMAACDPR<|>TUBB4B_P68371_303_NMMAACDPR<|>TUBB3_Q13509_303_NMMAACDPR<|>TUBB2A_Q3ZCM7_303_NMMAACDPR<|>TUBB8_Q9BUF5_303_NMMAACDPR<|>TUBB6_Q9BVA1_303_NMMAACDPR (UniProt Q9BVA1+Q3ZCM7+Q13509+P68371+P07437+P04350+Q9BUF5+A6NNZ2)
# [3] = biological target: ABCC1_P33527_1047_CLHVDLLHSILR (UniProt P33527)
# [4] = biological target: ABCF2_Q9UG63_586_LIQQVAQEIWVCEK (UniProt Q9UG63)
# [5] = biological target: ABHD10_Q9NUJ1_229_EAEHHCLLHSPIPVNCPIR (UniProt Q9NUJ1)
# [6] = biological target: ABHD15_Q6UXT9_323_EFEEALFCHTK (UniProt Q6UXT9)
# [7] = biological target: ABHD16A_O95870_544_HLHNFEATHCTPLPAQNFQMPWHL (UniProt O95870)
# [8] = biological target: ABHD17B_Q5VST6_250_CQRPVEPLWVEGAGHNDVELYGQYLER (UniProt Q5VST6)
# [9] = biological target: ACAA1_P09110_123_QCSSGLQAVASIAGGIR (UniProt P09110)
# [10] = biological target: ACAA1_P09110_177_ARDCLIPMGITSENVAER (UniProt P09110)
# [11] = biological target: ACAA2_P42765_116_EAEVVLCGGTESMSQAPYCVR (UniProt P42765)
# [12] = biological target: ACAD9_Q9H845_271_GSNTCEVHFENTK (UniProt Q9H845)
# [13] = biological target: ACADS_P16219_109_GCASTGVIMSVNNSLYLGPILK (UniProt P16219)
# [14] = biological target: ACADVL_P49748_237_TSAVPSPCGK (UniProt P49748)
# [15] = biological target: ACADVL_P49748_477_LFVALQGCMDK (UniProt P49748)
# [16] = biological target: ACADVL_P49748_603_MLCDTWCIEAAAR (UniProt P49748)
# [17] = biological target: ACAP2_Q15057_329_FCFEVVSPTK (UniProt Q15057)
# [18] = biological target: ACAP2_Q15057_691_GPLHHATVLGHTGQVCLFLK (UniProt Q15057)
# [19] = biological target: ACAT1_P24752_196_IHMGSCAENTAK (UniProt P24752)
# [20] = biological target: ACAT1_P24752_413_QGEYGLASICNGGGGASAMLIQK (UniProt P24752)
# [21] = biological target: ACAT2_Q9BWD1_360_VNIEGGAIALGHPLGASGCR (UniProt Q9BWD1)
# [22] = biological target: ACLY_P53396_633_GVTIIGPATVGGIKPGCFK (UniProt P53396)
# [23] = biological target: ACO2_Q99798_451_DLGGIVLANACGPCIGQWDRK (UniProt Q99798)
# 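Further: competitive profiling in live THP-1 cells: cysteine peptides tagged with an iodoacetamide desthiobiotin (IA-DTB) probe, intensity after compound treatment relative to DMSO-treated cells.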
# Chain of ABHD15_Q6UXT9_323_EFEEALFCHTK (Q6UXT9 whole entry, looked up): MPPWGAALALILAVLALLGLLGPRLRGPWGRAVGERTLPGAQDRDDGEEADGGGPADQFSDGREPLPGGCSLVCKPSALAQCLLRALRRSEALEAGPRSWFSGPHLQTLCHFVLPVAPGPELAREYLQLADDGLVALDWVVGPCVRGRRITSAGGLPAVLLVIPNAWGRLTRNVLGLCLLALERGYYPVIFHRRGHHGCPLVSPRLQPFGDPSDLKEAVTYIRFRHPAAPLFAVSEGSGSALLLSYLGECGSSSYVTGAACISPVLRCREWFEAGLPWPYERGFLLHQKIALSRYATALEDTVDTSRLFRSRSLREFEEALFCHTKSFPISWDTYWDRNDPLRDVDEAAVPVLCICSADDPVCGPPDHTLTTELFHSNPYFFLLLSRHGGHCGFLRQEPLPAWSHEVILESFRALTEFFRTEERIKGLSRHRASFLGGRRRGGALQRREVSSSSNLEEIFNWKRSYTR
# Chain of UniProt P09110 (P09110 whole entry, looked up): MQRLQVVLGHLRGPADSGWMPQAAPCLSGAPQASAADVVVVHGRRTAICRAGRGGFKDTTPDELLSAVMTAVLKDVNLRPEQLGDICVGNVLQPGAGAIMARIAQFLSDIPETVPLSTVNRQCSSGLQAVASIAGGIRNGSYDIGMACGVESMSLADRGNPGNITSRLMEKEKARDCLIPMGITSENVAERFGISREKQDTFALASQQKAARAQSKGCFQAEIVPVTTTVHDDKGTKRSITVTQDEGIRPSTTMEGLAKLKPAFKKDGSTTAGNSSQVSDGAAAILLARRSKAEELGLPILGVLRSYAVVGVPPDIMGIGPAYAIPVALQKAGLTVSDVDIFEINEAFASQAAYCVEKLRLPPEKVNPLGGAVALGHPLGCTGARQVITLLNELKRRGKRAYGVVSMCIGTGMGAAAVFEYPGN
# Chain of UniProt P09110 (P09110 whole entry, looked up): as above
# Chain of UniProt P24752 (P24752 whole entry, looked up): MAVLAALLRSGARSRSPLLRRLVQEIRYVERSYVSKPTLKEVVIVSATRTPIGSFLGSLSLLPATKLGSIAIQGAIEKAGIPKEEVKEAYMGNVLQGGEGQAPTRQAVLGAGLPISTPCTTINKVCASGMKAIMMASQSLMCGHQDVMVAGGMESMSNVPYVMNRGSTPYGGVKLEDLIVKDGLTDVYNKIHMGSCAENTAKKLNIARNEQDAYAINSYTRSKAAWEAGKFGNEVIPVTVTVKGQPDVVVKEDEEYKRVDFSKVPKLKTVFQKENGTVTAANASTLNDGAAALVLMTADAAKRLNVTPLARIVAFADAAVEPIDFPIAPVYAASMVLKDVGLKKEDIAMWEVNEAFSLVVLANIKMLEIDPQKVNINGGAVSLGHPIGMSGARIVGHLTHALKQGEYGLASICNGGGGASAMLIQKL
# Chain of UniProt P24752 (P24752 whole entry, looked up): as above
# Chain of ACADVL_P49748_477_LFVALQGCMDK (P49748 whole entry, looked up): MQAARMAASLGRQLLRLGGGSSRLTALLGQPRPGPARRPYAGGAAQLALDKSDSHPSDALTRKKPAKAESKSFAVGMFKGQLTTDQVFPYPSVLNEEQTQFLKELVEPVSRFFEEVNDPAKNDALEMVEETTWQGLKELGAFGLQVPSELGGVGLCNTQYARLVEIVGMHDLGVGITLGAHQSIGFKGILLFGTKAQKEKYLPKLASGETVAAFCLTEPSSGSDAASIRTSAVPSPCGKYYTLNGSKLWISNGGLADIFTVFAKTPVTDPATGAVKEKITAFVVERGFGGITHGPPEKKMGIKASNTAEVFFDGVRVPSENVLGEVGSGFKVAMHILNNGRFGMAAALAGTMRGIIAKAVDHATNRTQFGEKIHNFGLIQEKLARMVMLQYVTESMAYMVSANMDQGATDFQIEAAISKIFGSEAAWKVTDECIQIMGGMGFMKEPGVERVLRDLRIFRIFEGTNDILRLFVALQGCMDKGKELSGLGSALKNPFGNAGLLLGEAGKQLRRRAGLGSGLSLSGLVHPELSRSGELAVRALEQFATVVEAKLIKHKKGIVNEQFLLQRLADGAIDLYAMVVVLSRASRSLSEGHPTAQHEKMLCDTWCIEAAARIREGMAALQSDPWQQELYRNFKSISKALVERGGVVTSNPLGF
# Chain of ACADVL_P49748_237_TSAVPSPCGK (P49748 whole entry, looked up): as above
# Chain of UniProt P49748 (P49748 whole entry, looked up): as above
# Chain of UniProt Q99798 (Q99798 whole entry, looked up): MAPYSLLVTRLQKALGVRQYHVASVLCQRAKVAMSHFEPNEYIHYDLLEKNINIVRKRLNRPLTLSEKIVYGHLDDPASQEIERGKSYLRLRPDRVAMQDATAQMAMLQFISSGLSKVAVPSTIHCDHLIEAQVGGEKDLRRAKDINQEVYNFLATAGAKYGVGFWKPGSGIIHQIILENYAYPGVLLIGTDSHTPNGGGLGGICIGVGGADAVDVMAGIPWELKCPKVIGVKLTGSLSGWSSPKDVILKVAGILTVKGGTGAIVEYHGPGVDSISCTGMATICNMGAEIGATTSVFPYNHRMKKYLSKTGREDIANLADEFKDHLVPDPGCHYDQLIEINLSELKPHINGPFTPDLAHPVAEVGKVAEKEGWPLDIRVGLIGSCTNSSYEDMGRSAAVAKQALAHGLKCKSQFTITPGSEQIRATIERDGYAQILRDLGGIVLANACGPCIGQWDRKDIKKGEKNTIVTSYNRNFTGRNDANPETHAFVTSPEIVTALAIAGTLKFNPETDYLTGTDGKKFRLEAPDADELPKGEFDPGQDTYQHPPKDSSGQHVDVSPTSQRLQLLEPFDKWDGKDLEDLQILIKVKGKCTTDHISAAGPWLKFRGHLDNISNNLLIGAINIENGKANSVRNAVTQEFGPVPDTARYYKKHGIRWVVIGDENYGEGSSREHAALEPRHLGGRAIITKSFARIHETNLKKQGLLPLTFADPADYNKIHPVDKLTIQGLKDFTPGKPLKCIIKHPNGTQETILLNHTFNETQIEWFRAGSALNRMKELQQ
# Chain of UniProt Q9BWD1 (Q9BWD1 whole entry, looked up): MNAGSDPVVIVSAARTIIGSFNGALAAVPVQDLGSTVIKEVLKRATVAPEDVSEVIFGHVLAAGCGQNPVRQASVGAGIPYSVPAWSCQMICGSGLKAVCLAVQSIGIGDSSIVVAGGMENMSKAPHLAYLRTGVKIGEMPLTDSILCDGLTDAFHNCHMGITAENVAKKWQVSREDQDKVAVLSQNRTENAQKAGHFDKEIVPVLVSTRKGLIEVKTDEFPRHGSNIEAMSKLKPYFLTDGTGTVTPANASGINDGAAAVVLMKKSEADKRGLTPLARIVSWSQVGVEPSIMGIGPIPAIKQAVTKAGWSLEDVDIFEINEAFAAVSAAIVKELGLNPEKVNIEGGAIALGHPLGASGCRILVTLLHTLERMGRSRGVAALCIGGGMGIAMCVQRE
# Chain of ACAP2_Q15057_329_FCFEVVSPTK (Q15057 whole entry, looked up): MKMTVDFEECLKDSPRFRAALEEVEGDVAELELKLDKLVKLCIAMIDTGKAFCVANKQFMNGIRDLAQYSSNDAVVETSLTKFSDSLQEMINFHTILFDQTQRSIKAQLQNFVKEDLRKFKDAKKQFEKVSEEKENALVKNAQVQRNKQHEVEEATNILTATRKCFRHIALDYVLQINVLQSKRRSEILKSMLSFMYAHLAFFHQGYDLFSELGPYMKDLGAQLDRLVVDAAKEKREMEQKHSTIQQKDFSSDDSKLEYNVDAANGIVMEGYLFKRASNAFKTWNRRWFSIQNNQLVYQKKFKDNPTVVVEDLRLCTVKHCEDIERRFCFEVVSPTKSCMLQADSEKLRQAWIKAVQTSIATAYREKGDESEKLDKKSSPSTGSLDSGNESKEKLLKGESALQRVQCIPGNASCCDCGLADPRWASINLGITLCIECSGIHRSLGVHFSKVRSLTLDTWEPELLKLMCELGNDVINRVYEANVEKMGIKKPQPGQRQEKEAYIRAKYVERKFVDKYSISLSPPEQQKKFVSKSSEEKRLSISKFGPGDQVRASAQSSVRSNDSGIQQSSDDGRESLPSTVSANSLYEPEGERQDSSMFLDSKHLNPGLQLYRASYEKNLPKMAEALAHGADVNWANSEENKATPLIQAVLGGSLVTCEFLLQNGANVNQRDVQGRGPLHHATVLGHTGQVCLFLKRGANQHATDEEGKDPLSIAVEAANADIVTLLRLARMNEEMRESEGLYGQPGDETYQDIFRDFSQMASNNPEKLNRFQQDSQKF
# Chain of UniProt Q15057 (Q15057 whole entry, looked up): as above
# Chain of UniProt Q9NUJ1 (Q9NUJ1 whole entry, looked up): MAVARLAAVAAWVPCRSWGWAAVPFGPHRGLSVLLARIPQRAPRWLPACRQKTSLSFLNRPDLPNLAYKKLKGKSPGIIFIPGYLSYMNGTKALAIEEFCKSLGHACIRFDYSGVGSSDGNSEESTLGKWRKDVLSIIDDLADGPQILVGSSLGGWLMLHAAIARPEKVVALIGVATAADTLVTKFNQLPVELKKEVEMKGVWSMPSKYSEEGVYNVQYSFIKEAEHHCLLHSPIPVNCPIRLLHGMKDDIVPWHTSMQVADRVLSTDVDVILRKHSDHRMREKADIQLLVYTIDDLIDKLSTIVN
# Chain of UniProt P42765 (P42765 whole entry, looked up): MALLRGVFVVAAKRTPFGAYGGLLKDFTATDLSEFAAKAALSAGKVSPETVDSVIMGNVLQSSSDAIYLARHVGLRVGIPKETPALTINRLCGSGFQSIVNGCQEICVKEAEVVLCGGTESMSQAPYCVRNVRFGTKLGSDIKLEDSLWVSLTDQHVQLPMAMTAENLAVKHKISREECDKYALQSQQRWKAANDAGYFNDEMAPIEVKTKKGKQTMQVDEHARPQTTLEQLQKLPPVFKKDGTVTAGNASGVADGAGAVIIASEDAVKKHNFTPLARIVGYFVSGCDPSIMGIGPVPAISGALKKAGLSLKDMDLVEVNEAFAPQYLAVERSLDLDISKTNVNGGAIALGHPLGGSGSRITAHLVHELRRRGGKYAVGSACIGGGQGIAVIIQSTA
structure (smiles),measurement,setting,value
Cc1cc(C(=O)N2CCCN(C(=O)CCl)CC2)ccc1-c1ccccc1 [compound 10],probe-labelled cysteine peptide fold change,[1]; 10 µM,-0.667
same,probe-labelled cysteine peptide fold change,[1]; 50 µM,-1.16
same,probe-labelled cysteine peptide fold change,[2]; 10 µM,-0.0352
same,probe-labelled cysteine peptide fold change,[2]; 50 µM,-0.104
same,probe-labelled cysteine peptide fold change,[3]; 10 µM,-0.245
same,probe-labelled cysteine peptide fold change,[3]; 50 µM,-0.823
same,probe-labelled cysteine peptide fold change,[4]; 10 µM,0.35
same,probe-labelled cysteine peptide fold change,[4]; 50 µM,0.325
same,probe-labelled cysteine peptide fold change,[5]; 10 µM,0.0491
same,probe-labelled cysteine peptide fold change,[5]; 50 µM,0.0493
same,probe-labelled cysteine peptide fold change,[6]; 10 µM,0.0269
same,probe-labelled cysteine peptide fold change,[6]; 50 µM,-0.0455
same,probe-labelled cysteine peptide fold change,[7]; 10 µM,-0.497
same,probe-labelled cysteine peptide fold change,[7]; 50 µM,-1.15
same,probe-labelled cysteine peptide fold change,[8]; 10 µM,0.198
same,probe-labelled cysteine peptide fold change,[8]; 50 µM,0.147
same,probe-labelled cysteine peptide fold change,[9]; 10 µM,-0.136
same,probe-labelled cysteine peptide fold change,[9]; 50 µM,-0.197
same,probe-labelled cysteine peptide fold change,[10]; 10 µM,-0.114
same,probe-labelled cysteine peptide fold change,[10]; 50 µM,0.0101
same,probe-labelled cysteine peptide fold change,[11]; 10 µM,-0.0523
same,probe-labelled cysteine peptide fold change,[11]; 50 µM,0.00696
same,probe-labelled cysteine peptide fold change,[12]; 10 µM,0.0883
same,probe-labelled cysteine peptide fold change,[12]; 50 µM,0.106
same,probe-labelled cysteine peptide fold change,[13]; 10 µM,0.363
same,probe-labelled cysteine peptide fold change,[13]; 50 µM,0.27
same,probe-labelled cysteine peptide fold change,[14]; 10 µM,-0.143
same,probe-labelled cysteine peptide fold change,[14]; 50 µM,-0.259
same,probe-labelled cysteine peptide fold change,[15]; 10 µM,-0.223
same,probe-labelled cysteine peptide fold change,[15]; 50 µM,0.311
same,probe-labelled cysteine peptide fold change,[16]; 10 µM,-0.105
same,probe-labelled cysteine peptide fold change,[16]; 50 µM,-0.188
same,probe-labelled cysteine peptide fold change,[17]; 10 µM,0.23
same,probe-labelled cysteine peptide fold change,[17]; 50 µM,0.177
same,probe-labelled cysteine peptide fold change,[18]; 10 µM,-0.107
same,probe-labelled cysteine peptide fold change,[18]; 50 µM,-1.08
same,probe-labelled cysteine peptide fold change,[19]; 10 µM,-0.282
same,probe-labelled cysteine peptide fold change,[19]; 50 µM,-1.22
same,probe-labelled cysteine peptide fold change,[20]; 10 µM,-0.164
same,probe-labelled cysteine peptide fold change,[20]; 50 µM,-1.09
same,probe-labelled cysteine peptide fold change,[21]; 10 µM,0.232
same,probe-labelled cysteine peptide fold change,[21]; 50 µM,0.226
same,probe-labelled cysteine peptide fold change,[22]; 10 µM,-0.00834
same,probe-labelled cysteine peptide fold change,[22]; 50 µM,0.0362
same,probe-labelled cysteine peptide fold change,[23]; 10 µM,-0.125
same,probe-labelled cysteine peptide fold change,[23]; 50 µM,-0.398
